Assay outcomes (PubChem)
Compounds with a hit are over-represented: about 6% of the library has one in this group of screens.
Luciferase inh: firefly luciferase inhibition; purified firefly luciferase, luminescence, 8 min; Potency, µM (doses to about 57.1 µM), most hits filed as inhibitors; 72,000 tested, 2.2% active; also: nearly all actives have a fitted effect of over 40% in size
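Inhibition of light generation by firefly luciferase from ATP and luciferin was profiled with concentration-response curves per sample, ATP held at 10 uM within the enzyme's linear range. Plates were read by luminescence after an 8-minute ambient incubation.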
Pol III holo inh: DNA polymerase III holoenzyme inhibition | reconstituted DNA polymerase III holoenzyme replication, biochemical | Potency, µM (highest dose often 57.1 µM) | 71,000 tested, 0.25% active | AID 603
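Reconstituted *E. coli* holoenzyme (0.35 nM Pol III, 1 nM beta, 154 nM SSB, 2 nM primase) was preincubated with compound for 15 min at RT. Synthesis on 1.4 nM ssM13Gori ran 35 min, then was stopped with PicoGreen/EDTA and read as dsDNA fluorescence.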
Tau fil binding: binds recombinant human tau filaments. 71,000 tested, 2% active. Potency, µM (top dose mostly 57.1 µM). P10636. AID 596. recombinant tau filaments, thioflavin S fluorescence, 15 h; filaments grown with octadecylsulfate alongside compound;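 also: actives lower thioflavin S fluorescence by blocking filaments or displacing dye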
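Recombinant tau protein (human, 1 uM final) plus 30 uM ODS in HEPES pH 7.4 with NaCl, DTT and thioflavine S. Compound present from the start; fluorescence at 510 nm after 15 h, 37 C.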
PK Bst: pyruvate kinase (B. stearothermophilus) modulation. purified pyruvate kinase, luminescence ATP production; ribose 5-phosphate activator present at AC10. Potency, µM. AID 361. 51,000 tested, 1.2% active; in the data active = potency below about 11 µM; inconclusive = mostly about 12 µM to 25 µM;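 the screen sought inhibitors and activators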
ERK AVP block: inhibitors of vasopressin-stimulated ERK signaling pathway | HEK293-V1b, vasopressin-stimulated pERK AlphaScreen | Potency, µM (titrated, usually from 57.5 µM), usual class: inhibitors | 72,000 tested, 0.99% active | AID 995; also: nearly all actives have a fitted effect of over 55% in size
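Phosphorylated ERK1/2 detected via AlphaScreen bead proximity in lysates of V1b-expressing HEK293 cells given 25 nM vasopressin for 5 min after 30 min compound exposure (37 °C). AC50 from Hill equation; basal DMSO 0%, vasopressin 100%.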
ALOX15 inhib: inhibitors of human 15-lipoxygenase (ALOX15); purified 15hLO-1, xylenol orange hydroperoxide absorbance; 74,000 tested, 1.4% active; Potency, µM (top dose mostly 57.1 µM), usual class: inhibitors; P16050; also: nearly all actives have a fitted effect of over 55% in size
Target sequence (P16050 whole entry, looked up): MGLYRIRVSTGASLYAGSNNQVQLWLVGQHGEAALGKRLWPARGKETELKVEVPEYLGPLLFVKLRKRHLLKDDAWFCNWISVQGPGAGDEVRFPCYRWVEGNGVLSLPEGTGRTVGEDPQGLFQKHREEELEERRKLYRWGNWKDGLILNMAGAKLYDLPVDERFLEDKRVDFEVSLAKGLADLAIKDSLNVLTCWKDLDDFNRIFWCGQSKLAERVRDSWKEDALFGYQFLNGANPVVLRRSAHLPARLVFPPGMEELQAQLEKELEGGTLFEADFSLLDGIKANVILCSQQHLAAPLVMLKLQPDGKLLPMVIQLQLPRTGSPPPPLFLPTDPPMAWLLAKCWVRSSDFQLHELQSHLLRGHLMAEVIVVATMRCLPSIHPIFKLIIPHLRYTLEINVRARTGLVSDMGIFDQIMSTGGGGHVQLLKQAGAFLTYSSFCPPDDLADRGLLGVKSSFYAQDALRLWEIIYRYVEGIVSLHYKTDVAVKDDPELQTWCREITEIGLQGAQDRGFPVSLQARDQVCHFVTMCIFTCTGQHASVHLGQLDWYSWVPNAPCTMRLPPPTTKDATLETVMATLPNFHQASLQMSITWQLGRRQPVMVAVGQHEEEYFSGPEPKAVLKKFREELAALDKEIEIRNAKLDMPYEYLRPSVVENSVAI
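Hydroperoxide formed from arachidonic acid (50 uM) by purified human 15hLO-1 (40 nM) oxidizes ferrous iron, and the ferric-xylenol orange complex is read at 573 versus 405 nm. Compounds were preincubated 15 min; reaction ran 6 min at room temperature.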
Of the large screens only hits and unclear results are named; the others gave an inactive call. Unless noted, calls follow the shape of the dose curve; as a rule, active = well fitted curve in the direction sought with a large enough effect; inconclusive = small, poorly fitted or top-dose-only effect, or another doubt; inactive = no such curve, though single readings can be large; an effect the other way counts as inactive or inconclusive.

O=C(COc1ccc2oc(-c3ccccc3)cc(=O)c2c1)NCc1ccco1	Luciferase inh 7.94µM, PK Bst 4.1, ALOX15 inhib inconclusive
O=C(Nc1ccccc1)N1CCC2(CC1)CCN(C(=O)c1ccncc1)CC2	none (no result: PK Bst)
CCCn1c(C)nc2c(NCCCCN3CCCC3)nc(C)nc21	none (no result: Luciferase inh, PK Bst)
Clc1ccc2[nH]c3c(c2c1)CCc1cn[nH]c1-3	Tau fil binding 15.8µM, ERK AVP block inconclusive, ALOX15 inhib inconclusive (no result: PK Bst)
COC(=O)[C@H](C)NC(=O)C/C=C\[C@@H](C)CO	none (no result: Pol III holo inh, Tau fil binding, PK Bst)
CN(C)C(=O)c1ccc(-c2nccc(NCc3cccs3)n2)cc1	ERK AVP block inconclusive (no result: PK Bst)
O=c1c2ccccc2sn1-c1ccc(S(=O)(=O)N2CCCCC2)cc1	ALOX15 inhib inconclusive
Oc1cc(O)cc(/C=C\c2ccc(O)c(O)c2)c1	Luciferase inh 13µM, Tau fil binding inconclusive, ALOX15 inhib 0.79µM (no result: PK Bst)
CCCc1nc2ccccc2c(=O)n1/N=C/c1ccc(O)cc1	none
COc1ccc2oc(C(=O)C3CC3)c(N)c2c1	Luciferase inh 25µM (no result: PK Bst)
CC(=O)O[C@@H]1[C@H]([N+]2(C)CCCCC2)C[C@@H]2[C@@H]3CC[C@@H]4C[C@@H](OC(C)=O)[C@H]([N+]5(C)CCCCC5)C[C@@]4(C)[C@H]3CC[C@]21C	none (no result: PK Bst)
Cc1cnc(CNc2ccnc(-c3ccccc3C(F)(F)F)n2)cn1	none (no result: PK Bst)
CC1=C/C(=C\c2ccc3c(c2)OCO3)C(=O)S1	Tau fil binding 25.1µM, ALOX15 inhib inconclusive
C=CC(=O)OCCCCCCOC(=O)C=C	none (no result: Luciferase inh, PK Bst)
CS(=O)(=O)N1CCN(C(=O)c2ccc(-c3ccccc3)cc2)CC1	none (no result: PK Bst)
Cc1ccc(/C=N/n2nnnc2N)o1	none (no result: Pol III holo inh, Tau fil binding, ERK AVP block, ALOX15 inhib)
COc1ccccc1CNc1ncnc2ccc(-c3cccc(NS(C)(=O)=O)c3)cc12	ERK AVP block 16µM (no result: PK Bst)
Cc1ccc(Nc2cccccc2=O)cc1	Luciferase inh 25.1µM
Oc1cccc2ccc(SSc3ccc4cccc(O)c4n3)nc12	none (no result: PK Bst)
CN/C=C1\C(=O)C(C)(C)Oc2ccc3ccc(=O)oc3c21	none
COc1cc2nc(N(C)CCCNC(=O)[C@@H]3CCCO3)nc(N)c2cc1OC	none (no result: PK Bst)
CC1(C)O[C@@H]2O[C@H]([C@@H]3COC(C)(C)O3)[C@H](N)[C@H]2O1	none (no result: PK Bst)
CCC1=C2CC[C@H]3C(=O)N(CC)C(=O)[C@H]3[C@H]2[C@@]2(C)C(=O)N(CC(=O)OC)C(=O)N2C1=O	none (no result: Luciferase inh, Pol III holo inh, Tau fil binding, PK Bst, ALOX15 inhib)
Cc1ccc(-c2cc(C(=O)N3CCOCC3)c3ccccc3n2)cc1	Luciferase inh 13µM
COc1cccc(-c2cc(C(=O)NC3CCCC3)no2)c1	Luciferase inh 16µM
Cc1c(O)ccc2c3c(c(=O)oc12)CCC(C)C3 (configuration not stated)	none
COc1ccccc1-n1cc(C(=O)NCC(=O)N2CCN(c3ccccn3)CC2)c2ccccc2c1=O	Luciferase inh 6.31µM, PK Bst inconclusive
Cc1csc(SCC(=O)c2ccc(S(=O)(=O)N3CCOCC3)cc2)n1	ERK AVP block inconclusive, ALOX15 inhib 20µM
COCCNc1ncnc2ccc(-c3cccc(NS(C)(=O)=O)c3)cc12	none (no result: PK Bst)
O=C(N1CCOCC1)N1CCN(Cc2ccccc2)CC1	none
C=CCn1c(N2CCCCCC2)nc2c1c(=O)[nH]c(=O)n2C	none
CCCCCn1c(=N)n(CC(O)COc2ccccc2OC)c2ccccc21 (configuration not stated)	ERK AVP block 13µM, ALOX15 inhib inconclusive (no result: PK Bst)
CCCCC(=O)Nc1ccc(N2CCN(C(=O)CC)CC2)cc1	ERK AVP block 25.1µM
CC(C)C(=O)Nc1cccc(-c2cn3ccsc3n2)c1	Luciferase inh inconclusive (no result: PK Bst)
N=C1N=C(N)c2cc3ccccc3cc21	Tau fil binding 2.5µM (no result: Luciferase inh, PK Bst)
CN(C)C(=O)c1ccc(-c2ccc3ncnc(NCc4cccnc4)c3c2)cc1	ERK AVP block inconclusive (no result: PK Bst)
O=C(c1ccncc1)N1CCC[C@@]2(CCN(Cc3ccccc3)C2)C1	none (no result: PK Bst)
COc1ccc(NC(=O)N2CCCC3(CCN(S(=O)(=O)c4ccccc4)CC3)C2)cc1	none (no result: PK Bst)
CCSC1=NC(=O)/C(=C2/C=Cc3ccccc3N2CC)S1	Tau fil binding 4µM, ERK AVP block 25µM (no result: PK Bst)
Cc1ccc(-c2nc(Nc3ccccc3)n[nH]2)cc1	Luciferase inh 12.6µM, PK Bst inconclusive
O=C1CC(Nc2ccccc2)C(=O)N1c1ccc(N2CCOCC2)cc1 (configuration not stated)	none
Cc1ccc(C(=O)Nc2nnn(C)n2)cc1	Luciferase inh 25.1µM (no result: PK Bst)
COCCNc1cc(-c2ccccc2C(F)(F)F)ncn1	ALOX15 inhib inconclusive (no result: PK Bst)
O=C(c1cnc(N2CCN(c3ncccn3)CC2)c2ccccc12)N1CCN(c2ncccn2)CC1	none
COC(=O)C/C=C\[C@@H](C)[C@@H](/C=N\OC[C@@H](C)[C@H](OCc1ccccc1)C(C)C)OC	none (no result: Pol III holo inh, Tau fil binding, PK Bst)
Cc1nc(N2CCOCC2)c2nc(-c3ccccc3)n(CCCN3CCOCC3)c2n1	none (no result: Luciferase inh, PK Bst)
COc1ccc(O[C@H]2C=C[C@@H](c3ccccc3)O[C@H]2COC(=O)NCc2cccc3ccccc23)cc1	none (no result: Pol III holo inh, Tau fil binding, PK Bst)
O=C1C(c2ccncc2)=C(O)c2ccccc21	Luciferase inh 13µM, Tau fil binding inconclusive, PK Bst inconclusive
CCN(CC)S(=O)(=O)c1cc(C(=O)OCC(=O)c2ccc3c(c2)NC(=O)CO3)ccc1F	ERK AVP block 31.6µM
O=C1CC(C(F)(F)C(F)(F)C(F)(F)C(F)F)=Nc2ccccc2N1	none (no result: PK Bst)
Cc1cccc(CNc2ncnc3ccc(-c4cccc(NS(C)(=O)=O)c4)cc23)c1	ERK AVP block 25µM (no result: PK Bst)
O=C1CC(Nc2ccc(N3CCOCC3)cc2)C(=O)N1c1ccccc1F (configuration not stated)	ALOX15 inhib 20µM (no result: PK Bst, ERK AVP block)
CCSc1nnc(NC(=O)CSc2nnc(Cc3cccn3C)n2CCc2ccccc2)s1	none
CCOc1ccc2nc(NC(=O)CSc3nnc(-c4ccncc4)n3CC3CCCO3)sc2c1 (configuration not stated)	Luciferase inh 2.51µM, PK Bst 4.67
Cc1cccc(CNc2ncnc3ccc(-c4cccnc4)cc23)c1	ERK AVP block 2µM, ALOX15 inhib inconclusive (no result: PK Bst)
Cc1ccc(CC(Cc2nc3ccccc3[nH]2)c2nc3ccccc3[nH]2)cc1 (configuration not stated)	ERK AVP block inconclusive (no result: Luciferase inh, Pol III holo inh, Tau fil binding, PK Bst)
O=C1c2ccccc2NC(c2ccco2)N1O (configuration not stated)	none (no result: PK Bst)
COc1ccc(Nc2ccnc3ccccc23)cc1	Tau fil binding 7.9µM
O=C(Nc1cccc(Cl)c1)N1CCN(Cc2ccccc2)CC1	Luciferase inh 16µM (no result: PK Bst)
C[C@H]1CN(S(=O)(=O)c2cccc3cnccc23)CCN1	none (no result: PK Bst)
CC(C)OC(=O)c1ccc(N2C(=O)C3CC=CCC3C2=O)cc1 (configuration not stated)	none
Cc1ccc(S(=O)(=O)Nc2cccc(-c3cn4ccsc4n3)c2)cc1	none
COc1cc(/C=N/O)ccc1OCc1ccc(C(=O)O)cc1	Luciferase inh 0.316µM, PK Bst 0.388 (no result: Pol III holo inh, Tau fil binding, ERK AVP block, ALOX15 inhib)
CC(C)(C)NC(=O)Nc1ccc2nccnc2c1	Luciferase inh 16µM (no result: PK Bst)
